Source: PubChem BioAssay AID588676 (Johns Hopkins Ion Channel Center, 2011)
The campaign covered roughly 310,000 compounds. About 3,900 (1.3%) were called active.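 How the source made its calls: active means calcium-response B-score plate-corrected more than 3 library SD below zero, starting fluorescence within 5 deviations, no agonist response on first addition; inactive means the rest.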 The entries come from a sample that favours actives as a whole. The source holds several records for some structures; these can differ, active in one and inactive in another.

These compounds were tested against Mas-related G-protein coupled receptor member X1 (Homo sapiens) (UniProt Q96LB2) (assay: antagonists of human MrgX1 receptor, primary screen, HEK293 cells, Fluo-4 calcium flux (AID 588676;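 on B-score: peak minus trough fluorescence over baseline after final BAM8-22 challenge near maximal dose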)). Details: Fluo-4, BAM8-22 antagonism, at 10 µM; stronger effect = lower value.
Mas-related G-protein coupled receptor member X1 (Homo sapiens), sequence (Q96LB2 whole entry, looked up): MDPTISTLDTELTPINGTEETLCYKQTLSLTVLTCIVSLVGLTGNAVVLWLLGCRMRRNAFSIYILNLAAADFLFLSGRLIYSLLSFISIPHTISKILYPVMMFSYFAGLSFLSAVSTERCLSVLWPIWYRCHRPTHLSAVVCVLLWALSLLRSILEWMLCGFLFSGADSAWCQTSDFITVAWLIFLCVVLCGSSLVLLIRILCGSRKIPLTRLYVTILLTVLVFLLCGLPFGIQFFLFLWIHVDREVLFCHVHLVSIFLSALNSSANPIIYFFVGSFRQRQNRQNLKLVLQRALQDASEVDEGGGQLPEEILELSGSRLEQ

Row | SMILES | B-score | outcome
1 | CN(C)c1cccc(C(=O)N2CCC(n3nccc3NC(=O)C3CCOC3)CC2)c1 (stereo not drawn) | inactive | 
2 | CCOc1ccc(CCNC(=O)COC(=O)c2ccc(F)c(S(=O)(=O)N3CCOCC3)c2)cc1OCC | -5.64 (active) | 
3 | CCN1CCN(CCNC(=O)c2ccc(/C=C3/Sc4ccccc4N(Cc4cccc(C)c4)C3=O)cc2)CC1 | -7.53 (active) | 
4 | Cc1ccc(N2C(=O)CC(NCc3ccc4c(c3)OCO4)C2=O)cc1Cl (stereo not drawn) | inactive | 
5 | Cc1cccc(N2CC(C(=O)Nc3ccccc3N3CCCC3)CC2=O)c1C (stereo not drawn) | inactive | 
6 | CCc1cc(=O)oc2cc(C)cc(OCC(=O)N3CCC[C@@H]3C(=O)O)c12 | -7.63 (active) | 
7 | Cc1cc(-c2ccc(S(=O)(=O)N3CCN(c4cccc(C(F)(F)F)c4)CC3)s2)on1 | inactive | 
8 | CC(C)CCC(C)NC(=O)c1ccc2nccnc2c1 (stereo not drawn) | inactive | 
9 | Cc1ccc2cc3cc(C(=O)N4CCCCCC4)oc3nc2c1 | inactive | 
10 | COc1ccc(NS(=O)(=O)c2ccc(F)cc2F)cn1 | inactive | 
11 | CCc1cc2cc(OC)ccc2nc1SCC(=O)Nc1cc(OC)c(OC)cc1C(=O)O | inactive | 
12 | Cc1c(Br)c([N+](=O)[O-])nn1CC(=O)Nc1sc2c(c1C(=O)OC(C)C)CCC(C)C2 (stereo not drawn) | inactive | 
13 | CC(C)CC(O)C1CCN(C(=O)CCc2nnc(-c3ccc4c(c3)OCO4)o2)CC1 (stereo not drawn) | inactive | 
14 | COc1cccc(CNC(=O)C2CC(=O)N(C3CCCCCCC3)C2)c1 (stereo not drawn) | inactive | 
15 | COc1ccc(CN2CCN(C(=O)CCC(=O)Nc3nnc(C(C)C)s3)CC2)cc1F | inactive | 
16 | CCc1nnc(NC(=O)CSc2nc3c(c(=O)n2-c2ccccc2OC)SCC3)s1 | -5.85 (active) | 
17 | Cc1ccc(-n2cnc3ncnc(-c4ccccc4)c32)cc1 | inactive | 
18 | C=CCn1c(SCC(=O)/C(C#N)=C(\C)N)nc2sc(C)c(C)c2c1=O | inactive | 
19 | COc1ccc(CNC(=O)CSc2n[nH]c(N)n2)cc1OC | inactive | 
20 | COc1ccc(N2C(=O)C(CC(=O)Nc3ccccc3)N(Cc3ccc(OC)c(OC)c3)C2=O)cc1 (stereo not drawn) | inactive | 
21 | O=C1CCc2cc(S(=O)(=O)Nc3ccc(C(F)(F)F)cc3)cc3c2N1CC3 | inactive | 
22 | COc1cc(CC(=O)N2CCC(n3nccc3NC(=O)C3CC3)CC2)cc(OC)c1OC | inactive | 
23 | OC(COc1ccc2ccccc2c1)Cn1cncn1 (stereo not drawn) | inactive | 
24 | CN1C(C(=O)NCC2CC2)CC2Cn3c(nc4ccccc43)C21 (stereo not drawn) | inactive | 
25 | O=C(C1CC(=O)N(c2ccc(F)cc2)C1)N1CCN(c2ccccc2)CC1 (stereo not drawn) | inactive | 
26 | COc1ccccc1OCc1nnc(SCC(N)=O)n1-c1ccccc1 | inactive | 

Row | SMILES | B-score | outcome
27 | CC(C)c1ccc2c(c1)c(SC(C)(C)C)c(CC(C)(C)C(=O)O)n2Cc1ccc(Cl)cc1 | -4.82 (active) | inactive
28 | O=C(c1ccc(Cl)cc1)N1N=C(c2ccccn2)CC1(O)C(F)(F)F (stereo not drawn) | inactive | 
29 | Cc1ccc(NC(=O)c2nc[nH]c2C(=O)N[C@@H](CCCCNC(=O)OC(C)(C)C)C(=O)OC(C)(C)C)cc1 | -9.54 (active) | 
30 | C=CCSc1nc(Cc2ccc(Cl)cc2)nc2ccccc12 | -5.91 (active) | 
31 | CCC(C)(C)NC(=O)CN(C(=O)CCC(=O)Nc1nccs1)c1ccc2c(c1)OCO2 | inactive | 
32 | CCOC(=O)CSc1nnc(-c2ccc([N+](=O)[O-])cc2)o1 | inactive | 
33 | CC1(C)CC(N2CCN(C(c3ccccc3)c3ccccc3)CC2)=CC(=[N+]2CCCCC2)C1 | -4.89 (active) | 
34 | COc1ccc(C(=O)NCCn2nc(C)cc2C)cc1OC1CCN(C(C)=O)CC1 | inactive | 
35 | O=C(COC(=O)c1ncc(Cl)c(Cl)c1Cl)NCc1cccs1 | inactive | 
36 | Nc1nc(NCC2CCCO2)nc(Nc2ccccc2F)c1[N+](=O)[O-] (stereo not drawn) | inactive | 
37 | O=C(NN1C(=O)C2C3C=CC(C3)C2C1=O)c1ccco1 (stereo not drawn) | -9.57 (active) | 
38 | CC(=O)c1cc(-c2ccccc2)n(CC(=O)NC2CCCCC2)c1C | inactive | 
39 | CCOc1ccc(NC(=S)N2CCC(NC(=O)c3ccccc3)CC2)cc1 | inactive | 
40 | CCCn1c(O)c(CN2CCCC(C)C2)c(C)c(C#N)c1=O (stereo not drawn) | -5.29 (active) | 
41 | CCOc1ccccc1NC(=O)CCN1CCN(S(=O)(=O)c2ccc(OC)cc2)CC1 | -4.98 (active) | 
42 | O=C(COC(=O)Cc1c[nH]c2ccccc12)NCCc1ccccc1 | inactive | 
43 | NS(=O)(=O)c1ccc(CCNC(=S)Nc2ccc(S(N)(=O)=O)cc2)cc1 | inactive | 
44 | CCCNC(=O)CSc1nc(Cc2ccccc2)nc2ccccc12 | inactive | 
45 | COc1cc([N+](=O)[O-])ccc1NC(=S)N1CCN(c2ccccn2)CC1 | -5.85 (active) | 
46 | Cc1ccc2cc(CN(c3ccc(C)c(C)c3)S(C)(=O)=O)c(=O)[nH]c2c1 | inactive | 
47 | NC(=O)CC[C@@H]1NC(=O)[C@@H]2CCCN2C(=O)c2cc([N+](=O)[O-])cc(F)c2NCCC[C@@H](C(N)=O)NC1=O | inactive | 
48 | COC(=O)[C@@H]1C[C@@]2(O)[C@@H](O)[C@@H](O)[C@@H](O)C[C@H]2N1Cc1ccc(C)s1 | inactive | 
49 | COCCC(=O)Nc1ccc2c(c1)CN(C(=O)CCOC)CC2 | inactive | 
50 | O=C(NCC(=O)N(Cc1cccs1)C(C(=O)NC1CCCCC1)c1ccco1)c1cccs1 (stereo not drawn) | inactive | 
51 | COc1cc(N2CCCC2)c(OC)cc1/C=C(/C#N)c1cccc(Br)c1 | -7.19 (active) | 
52 | Cc1cccc(NC(=O)COc2ccc(Br)cc2C)n1 | inactive | 
